The values that follow come from the supplement of paper PMC8007513.

SMILES strings stand for the structures. Counter-ions that a name gives are not always drawn. ± gives the standard error. Screen size: about 1,300 compounds; about 75 (6%) showed an effect of 50% or more. The full list was thinned out, with strong results kept by preference.

This test relates to Trichoderma virens ATCC 9645. The experiment in a line: growth yield (OD600) relative to untreated control; higher = less growth inhibition. As to conditions: compound concentration: 100 uM. In short, it runs like this: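 Trichoderma virens ATCC 9645 spores at 15,000 spores ml^−1 in potato dextrose broth were exposed in 96-well plates to library compounds at 100 μM final, with or without a biocide at 200 ng ml^−1. After growth at 30 °C, OD600 was read at 40 h and 72 h. Values are growth relative to the control without either agent, averaged over duplicate screens.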

For the compound `c1ccc2[nH]c(-c3cscn3)nc2c1` [Tiabendazole], the growth yield by setting is: (40 h) 1.43 ± 1.4%; (72 h) 1.26 ± 1.3%.

In the case of `C[C@H]1c2cccc(O)c2C(=O)C2=C(O)[C@]3(O)C(=O)C(C(N)=O)=C(O)[C@@H](N(C)C)[C@@H]3[C@@H](O)[C@@H]21` [Doxycycline hydrochloride], the growth yield amounted to 93.2 ± 1.8% (40 h) and 92.7 ± 2.7% (72 h).

Turning to `CCOC(=O)[C@H](CCc1ccccc1)N[C@@H](C)C(=O)N1Cc2ccccc2C[C@H]1C(=O)O` [Quinapril hydrochloride], the growth yield by setting is: (40 h) 98.8 ± 3.8%; (72 h) 98.1 ± 1.1%.

`COc1cc(C)nc(-n2nc(C)cc2OC)n1` [Epirizole]: the growth yield worked out at 111 ± 3.8% (40 h) and 109 ± 3.8% (72 h).

`NCCNCCNCCNCCN` [Tetraethylenepentamine pentahydrochloride]: the growth yield runs as follows: (40 h) 103 ± 2.5%; (72 h) 99.8 ± 2.9%.

For `CC(C)(C)NC(=O)[C@@H]1C[C@@H]2CCCC[C@@H]2CN1C[C@@H](O)[C@H](Cc1ccccc1)NC(=O)[C@H](CC(N)=O)NC(=O)c1ccc2ccccc2n1` [Saquinavir mesylate], the growth yield is, setting by setting: (40 h) 110 ± 3.3%; (72 h) 107 ± 3.1%.

In the case of `COc1ncnc(NS(=O)(=O)c2ccc(N)cc2)c1OC` [Sulfadoxine], the growth yield is, setting by setting: (40 h) 91 ± 9.4%; (72 h) 101 ± 2.6%.

Take `O=C(O)c1cn(-c2ccc(F)cc2)c2cc(N3CCNCC3)c(F)cc2c1=O` [Sarafloxacin]: the growth yield (40 h) was found to be 101 ± 4.1% and the growth yield (72 h) was found to be 97 ± 2.4%.

In the case of `Cc1cc(NS(=O)(=O)c2ccc(N)cc2)no1` [Sulfamethoxazole], the growth yield came out at 40 ± 4.8% (40 h) and 82.9 ± 2.1% (72 h).

Turning to `CC[C@]12CCCN3CCc4c(n(c5ccccc45)[C@@](O)(C(=O)OC)C1)[C@@H]32` [Vincamine], the growth yield worked out at 97.37 ± 0.16% (40 h) and 95.3 ± 1.4% (72 h).

Regarding `C[C@@H](c1ncncc1F)[C@](O)(Cn1cncn1)c1ccc(F)cc1F` [Voriconazole], the growth yield was 3.02 ± 1.4% (40 h) and 2.41 ± 0.94% (72 h).

Regarding `O=C1C(CC[S+]([O-])c2ccccc2)C(=O)N(c2ccccc2)N1c1ccccc1` (stereo unspecified) [Sulfinpyrazone], the growth yield came to 102 ± 1.1% (40 h) and 106 ± 2.1% (72 h).

Turning to `CCCOc1ccc2[nH]c(NC(=O)OC)nc2c1` [Oxibendazol], the growth yield worked out at 16.4 ± 3.6% (40 h) and 74.6 ± 3.5% (72 h).

Take `CC(=O)CC(c1ccccc1)c1c(O)c2ccccc2oc1=O` (stereo unspecified) [Warfarin]: the growth yield by setting is: (40 h) 90.9 ± 3.5%; (72 h) 89.1 ± 4%.

As for `CC(=O)N[C@@H](CC(C)C)C(=O)O` [N-Acetyl-L-leucine], the growth yield by setting is: (40 h) 103 ± 3%; (72 h) 103 ± 2.7%.

Consider `COc1ccccc1N1CCN(CC(O)COc2cccc3ccccc23)CC1` (stereo unspecified) [Naftopidil dihydrochloride], for which the growth yield runs as follows: (40 h) 97.4 ± 1.1%; (72 h) 110.22 ± 0.1%.

For `Cc1ccc(O)c([C@H](CCN(C(C)C)C(C)C)c2ccccc2)c1` [Tolterodine tartrate], the growth yield was 96.7 ± 2.7% (40 h) and 97.95 ± 0.42% (72 h).

On to `CCN1CCC[C@H]1CNC(=O)c1c(OC)ccc(Br)c1OC` [Remoxipride Hydrochloride], for which the growth yield runs as follows: (40 h) 101 ± 1.9%; (72 h) 101.8 ± 0.94%.

On to `O=C(NCCN1CCOCC1)c1ccc(Cl)cc1` [Moclobemide], for which the growth yield runs as follows: (40 h) 102 ± 2.1%; (72 h) 106 ± 2%.

On to `C#Cc1cccc(Nc2ncnc3cc(OCCOC)c(OCCOC)cc23)c1` [Erlotinib], for which the growth yield is, setting by setting: (40 h) 108%; (72 h) 105%.

`CCOC(=O)N1CCC(=C2c3ccc(Cl)cc3CCc3cccnc32)CC1` [Loratadine]: the growth yield is, setting by setting: (40 h) 19.2 ± 12%; (72 h) 73.6%.

Regarding `CCCCNc1ccc(C(=O)OCCOCCOCCOCCOCCOCCOCCOCCOCCOC)cc1` [Benzonatate], the growth yield was determined as 92.1 ± 2.5% (40 h) and 89.1 ± 2.1% (72 h).

As for `CC(=O)c1ccc2c(c1)N(CCCN1CCC(CCO)CC1)c1ccccc1S2` [Piperacetazine], the growth yield (40 h) is 124 ± 8.6% and the growth yield (72 h) came to 119 ± 8.9%.

With `O=c1[nH]c(=O)n([C@H]2C[C@H](O)[C@@H](CO)O2)cc1I` [Idoxuridine], the growth yield came to 102 ± 3.8% (40 h) and 99.4 ± 3.1% (72 h).

As to `O=C1OCCN1/N=C/c1ccc([N+](=O)[O-])o1` [Furazolidone], the growth yield is, setting by setting: (40 h) 84.3 ± 7.2%; (72 h) 87.7 ± 5.9%.

Take `Nc1nc2c(ncn2COC(CO)CO)c(=O)[nH]1` [Ganciclovir]: the growth yield worked out at 106 ± 4.3% (40 h) and 103 ± 4% (72 h).

For `Nc1nc2n[nH]nc2c(=O)[nH]1` [Azaguanine-8], the growth yield (40 h) stood at 3.49 ± 0.95% and the growth yield (72 h) was 2.62 ± 0.1%.

`CCOCCn1c(N2CCCN(C)CC2)nc2ccccc21` [Emedastine]: the growth yield reads like this: (40 h) 98.96 ± 0.16%; (72 h) 96.9 ± 2.7%.

Turning to `CNC(=O)c1c(I)c(C(=O)NCC(=O)Nc2c(I)c(C(=O)O)c(I)c(C(=O)NCCO)c2I)c(I)c(N(C)C(C)=O)c1I` [Ioxaglic acid], the growth yield runs as follows: (40 h) 105 ± 5.2%; (72 h) 101 ± 2.2%.

For the compound `CN(C)CCN(Cc1ccccc1)c1ccccn1` [Tripelennamine hydrochloride], the growth yield by setting is: (40 h) 107 ± 1.4%; (72 h) 100 ± 1.6%.

Consider `CN(C)CCCO[C@@H]1[C@H]2OC(C)(C)O[C@H]2O[C@@H]1[C@H](O)CO` [Amiprilose hydrochloride], for which the growth yield was found to be 100.5 ± 0.79% (40 h) and 101.6 ± 0.73% (72 h).

`Cc1cc(N)c2ccccc2[n+]1CCCCCCCCCC[n+]1c(C)cc(N)c2ccccc21` [Dequalinium dichloride]: the growth yield stood at 2.54 ± 1.6% (40 h) and 2.2 ± 1.4% (72 h).

In the case of `CCCN(CCC)CCc1cccc2c1CC(=O)N2` [Ropinirole hydrochloride], the growth yield is, setting by setting: (40 h) 99.43 ± 0.64%; (72 h) 103 ± 1.1%.
